The text below walks through data of the supplement of paper PMC10338343.

The test system of assay [1] is MILI (PIWIL2) piRISC loaded with L1MC piRNA (26 nt). As to the kind of experiment: pre-steady-state target cleavage rate (min^-1); guide: L1MC piRNA 5'p-UAACUAAAUACUAUGCAAGCUGUAGG; higher = faster piRNA-guided slicing of the target. Summed up:
(§1)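 Active affinity-purified piRISC carrying one synthetic guide (1 nM) was mixed with a transcribed, DNA-blocked target RNA library […] in HEPES–potassium acetate buffer at 33 °C for 0–8 or 0–960 min, with or without 500 nM GTSF1 partner protein. Uncleaved targets were then sequenced and normalised to depth and to weakly complementary targets. Three trials were pooled, and k3 was capped at 0.0001 min^-1. A burst-and-steady-state fit was applied to obtain the pre-steady-state cleavage rate.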

The subject of assay [2] is EfPiwi piRISC loaded with L1MC piRNA (26 nt). As to the kind of experiment: pre-steady-state target cleavage rate (min^-1); auxiliary factor: none (no Gtsf1); guide: L1MC piRNA 5'p-UAACUAAAUACUAUGCAAGCUGUAGG; higher = faster piRNA-guided slicing of the target. In outline:
as §1

For assay [3] the test system is unchanged. As to the kind of experiment: pre-steady-state target cleavage rate (min^-1); auxiliary factor: 500 nM Ephydatia muelleri Gtsf1; guide: L1MC piRNA 5'p-UAACUAAAUACUAUGCAAGCUGUAGG; MIWI and MILI are mouse PIWI proteins and EfPiwi is from a freshwater sponge; tags in brackets are library labels; higher = faster piRNA-guided slicing of the target. In outline:
as §1

The mark [4] stands for this setting: auxiliary factor: 500 nM mouse GTSF1.
Setting [5] is: auxiliary factor: none (no GTSF1).

± gives the standard deviation.

Take UCCUGGUACAGCUUGCAUAGAAUUUACUUA: the “pre-steady-state target cleavage rate” value is 0.0206 ± 0.011 in assay [1] (setting [4]) and less than 0.0001 in assay [2].
Take UCCUGGAUCAGCUUGCAUAGUAUUUUAGUUA: the “pre-steady-state target cleavage rate” value in assay [1] (setting [4]) was 0.23 ± 0.025; in assay [1] (setting [5]) it was 0.0107 ± 0.0028; in assay [2], 0.0111 ± 0.0065; in assay [3] it was 0.0214 ± 0.0071.
As for UCCUGGUUACAGCUUGCAUAGUAUUUAGUUA, the “pre-steady-state target cleavage rate” value was 0.256 ± 0.025 in assay [1] (setting [4]), 0.03 ± 0.0078 in assay [1] (setting [5]), 0.00968 ± 0.0057 in assay [2] and 0.0881 ± 0.021 in assay [3].
Regarding UCCUGGAUGUCGAAGCAUAGUAUUUAGUGA, the “pre-steady-state target cleavage rate” value in assay [1] (setting [4]) is 0.0495 ± 0.015; in assay [1] (setting [5]), 0.00324 ± 0.0026; in assay [2] it was less than 0.0001.
Regarding UCCUGCUACAGCAUCCAUAGUAUUUAGUUA, the results for the “pre-steady-state target cleavage rate” value in assay [1] (setting [4]), in assay [2] and in assay [3] were 0.195 ± 0.047, less than 0.0001 and 0.00233 ± 0.0017, respectively.
UCCUGGAUCACGUUGCAUAGUAUUUAGAAA: the “pre-steady-state target cleavage rate” value in assay [1] (setting [4]) was 0.128 ± 0.022; in assay [1] (setting [5]) it was 0.00275 ± 0.0027; in assay [2] it was less than 0.0001; in assay [3], 0.00652 ± 0.0044.
Turning to UCCUGGAUGAGCUUGCAAAGUAUAUAGUUA, the “pre-steady-state target cleavage rate” value is 0.148 ± 0.02 in assay [1] (setting [4]), 0.00576 ± 0.0029 in assay [1] (setting [5]) and less than 0.0001 in assay [2].
Consider UCCUGGAUGAGCUUGCAUAGUAUUAAGUAA, for which, in assay [1] (setting [4]), the “pre-steady-state target cleavage rate” value is 0.0732 ± 0.021.
On to UCCUGCAUGAGCUUGCAUAGUAUUUAGAAA, for which the “pre-steady-state target cleavage rate” value is 0.157 ± 0.028 in assay [1] (setting [4]), less than 0.0001 in assay [2] and 0.00569 ± 0.0021 in assay [3].
For UCCUGGAUGUCCAUGCAUAGUAUAUAGUUA, the “pre-steady-state target cleavage rate” value in assay [1] (setting [4]) was 0.0181 ± 0.0064; in assay [1] (setting [5]) it was 0.00373 ± 0.0026; in assay [2] it was less than 0.0001.
For UCCUGGAUGUCGAAGCAUAGUUUUUAGUUA the same measures were 0.00892 ± 0.0039, 0.00397 ± 0.0017 and less than 0.0001.
On to UCCUGGAUCAGCUUGCAUAGUGUUUAGUUA, for which the “pre-steady-state target cleavage rate” value in assay [1] (setting [4]) was determined as 0.2 ± 0.018; in assay [1] (setting [5]), 0.00361 ± 0.003; in assay [2], 0.00696 ± 0.0045; in assay [3], 0.0156 ± 0.0035.
For UCCUGGAUGUCGAACGUAUGUCUUUAGUUA, the “pre-steady-state target cleavage rate” value in assay [2] and in assay [3] was less than 0.0001 throughout.
Consider UCCUGGAUGAGCUUGCAUAGUACUUAGUUA, for which the “pre-steady-state target cleavage rate” value turned out to be 0.127 ± 0.018 in assay [1] (setting [4]), 0.00646 ± 0.0022 in assay [1] (setting [5]), 0.00448 ± 0.0039 in assay [2] and 0.0106 ± 0.0037 in assay [3].
UCCUGGAUGUCGAAGCAUAGUAUUUAGUCA: the entries for the “pre-steady-state target cleavage rate” value in assay [1] (setting [4]), in assay [1] (setting [5]) and in assay [2] were 0.0245 ± 0.0057, 0.00315 ± 0.0019 and less than 0.0001, respectively.
On to UCCUGGAUCAGCUUGCAUAGCAUUUAGUUA, for which the “pre-steady-state target cleavage rate” value in assay [1] (setting [4]) was determined as 0.08 ± 0.012; in assay [1] (setting [5]) it was 0.00359 ± 0.0025; in assay [2], 0.00546 ± 0.0038; in assay [3], 0.00774 ± 0.0021.
In the same order, the values of UCCUGGAACUCGUUGCAUAGUAUUUAGUUA are 0.154 ± 0.018, 0.00417 ± 0.0024, less than 0.0001 and 0.00531 ± 0.0017.
With UCCUGGAUCAGCUUGCAUAUUAUUUAGUUA, the “pre-steady-state target cleavage rate” value in assay [1] (setting [4]) was found to be 0.0736 ± 0.0095; in assay [2] it was 0.00536 ± 0.0048; in assay [3], 0.0367 ± 0.011.
For UCCUGCUACAGCUUGCAUAGUAUUAUGAAA the same measures were 0.0843 ± 0.025, less than 0.0001 and 0.00355 ± 0.0023.
With UCCUGGAUCAGCUUGCAUAGUACUUAGUUA, the “pre-steady-state target cleavage rate” value in assay [1] (setting [4]) amounted to 0.237 ± 0.018; in assay [1] (setting [5]) it was 0.00683 ± 0.0023; in assay [2], 0.0113 ± 0.0052; in assay [3], 0.0145 ± 0.0031.
Consider UCCUGGAUCAGCUUGCAUAGUAUUUACUUA, for which the “pre-steady-state target cleavage rate” value in assay [1] (setting [4]) was 0.0636 ± 0.008; in assay [1] (setting [5]) it was 0.00403 ± 0.0024; in assay [2], less than 0.0001.
As to UCCUGGAUGAGCUUGCAUAGUCUUUAGUUA, the “pre-steady-state target cleavage rate” value in assay [1] (setting [4]) was 0.0764 ± 0.012; in assay [1] (setting [5]), 0.00627 ± 0.0022; in assay [2], 0.0128 ± 0.0056; in assay [3] it was 0.0107 ± 0.0033.
Turning to UCCUGGAUGUCCUUGCAUACAAUUUAGUUA, the figures for the “pre-steady-state target cleavage rate” value in assay [1] (setting [5]) and in assay [2] were 0.00248 ± 0.0024 and less than 0.0001, respectively.
For UCCUGGAUCAGCUUGCAUUGUAUAUAGUUA, the “pre-steady-state target cleavage rate” value in assay [1] (setting [4]) was 0.183 ± 0.018; in assay [1] (setting [5]), 0.00663 ± 0.0022; in assay [2], less than 0.0001.
For UCCUGGAUGUCGUUGAAUAGUAUUUAGUUA the same measures were 0.0817 ± 0.015, 0.0047 ± 0.0024 and less than 0.0001.
Regarding UCCUGGAAGAGCUUGCUUAGUAUUUAGUUA, the “pre-steady-state target cleavage rate” value in assay [1] (setting [4]) came out at 0.204 ± 0.016; in assay [1] (setting [5]) it was 0.0109 ± 0.0029; in assay [2] it was 0.00878 ± 0.005; in assay [3], 0.0135 ± 0.0043.
UCCUGGAUGUCGAAGCAUAGUAUAUUAGUUA: the “pre-steady-state target cleavage rate” value in assay [1] (setting [4]) is 0.0302 ± 0.0085; in assay [1] (setting [5]) it was 0.00411 ± 0.0026; in assay [2] it was less than 0.0001.
As for UCCUGGAUGUCCUUCGAUAGUAUUUAGUUA, the “pre-steady-state target cleavage rate” value in assay [1] (setting [4]) was 0.00794 ± 0.0037; in assay [2] it was less than 0.0001.
For UCCUGGAUCUGCUUGCAUAGUAAUUAGUUA, the “pre-steady-state target cleavage rate” value came out at 0.2 ± 0.017 in assay [1] (setting [4]), 0.00416 ± 0.0027 in assay [1] (setting [5]), 0.0241 ± 0.0099 in assay [2] and 0.0152 ± 0.005 in assay [3].
With UCCUGGAACAGCUUGCAUAGUAUUAUGAAA, the “pre-steady-state target cleavage rate” value in assay [1] (setting [4]) was 0.0563 ± 0.02; in assay [2] it was less than 0.0001; in assay [3], 0.00336 ± 0.0021.
For UCCUGGAUCAGCUUGCAUAGUACUUUAGUUA, the “pre-steady-state target cleavage rate” value stood at 0.14 ± 0.016 in assay [1] (setting [4]), 0.00672 ± 0.0027 in assay [1] (setting [5]), 0.00468 ± 0.0038 in assay [2] and 0.00735 ± 0.0023 in assay [3].
In the case of UCCUGGUUCUGCUUGCAUAGUAUUUAGUUA, the “pre-steady-state target cleavage rate” value in assay [1] (setting [4]) amounted to 0.186 ± 0.024; in assay [1] (setting [5]), 0.00814 ± 0.0033; in assay [2], 0.00563 ± 0.0047; in assay [3], 0.0355 ± 0.011.
With UCCUGGAUGUCGAACGAGUAGUAUUUAGUUA, the “pre-steady-state target cleavage rate” value in assay [1] (setting [5]) and in assay [2] was less than 0.0001 throughout.
UCCUGGAUGUCGAAGGAUAGUAUUAAGUUA: the “pre-steady-state target cleavage rate” value in assay [2] and in assay [3] was less than 0.0001 throughout.
As to UCCUGGAUGUCGAUGCAUCGUAUUUAGUUA, the “pre-steady-state target cleavage rate” value in assay [1] (setting [4]) is 0.0238 ± 0.0073; in assay [1] (setting [5]) it was 0.00865 ± 0.0025; in assay [2], less than 0.0001.
On to UCCUGGAUGUCGAACCAUUCAAUUUAGUUA, for which the “pre-steady-state target cleavage rate” value in assay [2] and in assay [3] was less than 0.0001 in each case.
In the case of UCCUGGAUGUCGAUGCACAGUAUUUAGUUA, the “pre-steady-state target cleavage rate” value in assay [1] (setting [4]) is 0.0311 ± 0.0057; in assay [1] (setting [5]) it was 0.00443 ± 0.0024; in assay [2], less than 0.0001.
As to UCCUGGAUGAGCUUGCAUAGUAGUUUAGUUA, the “pre-steady-state target cleavage rate” value was found to be 0.115 ± 0.022 in assay [1] (setting [4]), 0.0138 ± 0.0039 in assay [1] (setting [5]), 0.0124 ± 0.0079 in assay [2] and 0.00964 ± 0.0035 in assay [3].
Regarding UCCUGCUACAGGUUGCAUAGUAUUUACAAA, the entries for the “pre-steady-state target cleavage rate” value in assay [1] (setting [4]), in assay [2] and in assay [3] were 0.0112 ± 0.0054, less than 0.0001 and 0.00244 ± 0.0017, respectively.
Consider UCCUGGAUGUGCUUGCUUAGUAUUUAGAUA, for which the “pre-steady-state target cleavage rate” value in assay [1] (setting [4]) was 0.141 ± 0.032.
The same measure, in the same setting: the result for UCCUGGAUCAGCUUGCAUAGUAUUAUCUAA reads 0.0859 ± 0.021; that for UCCUGGAUCAGCUAGCAUAGUAUUUUCAAA, 0.0498 ± 0.013.
Same read-out and setting: with UCCUGGAUCAGCUUGCUUAGUAUUUAGAUA the figure was 0.15 ± 0.023; with UCCUGGUAGAGCUUGCAUAGUAUUUACUUA, 0.0436 ± 0.012; with UCCUGGAUGUCGAACGUUAGUAUUUAGUUA, less than 0.0001.
Same read-out and setting: with UCCUGGAUGUCCUUGCAUAGUAAAUAGUAA the figure was 0.00932 ± 0.0037; with UCCUGGAUCAGCUUGCAUAGUUAAUAGUAA, 0.0192 ± 0.0068.
For the sequence UCCUGGAACAGCUUGCAUAGUAAAAACAAA, the “pre-steady-state target cleavage rate” value in assay [1] (setting [4]) was 0.0763 ± 0.031.
On the same count and under the same terms, with UCCUGGAUGUCGAAGCAUAGUAUUUAGUGUA the figure was 0.035 ± 0.012.
